# Data published in the supplement of paper PMC8728848.
# Only a selection was taken, and the strongest signals are over-represented in it overall.
# Assays:
# Assay in all cases: glycan array binding signal (z-score within array); higher = stronger binding
# Conditions in all cases: glycan notation: IUPAC condensed, linker removed
# [1] = target: Fuc(a1-2)Gal(b1-3)GalNAc(b1-4)[Neu5Ac(a2-3)]Gal(b1-4)Glc
# How it was run: (§1)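 Arrays were curated from the Consortium for Functional Glycomics database, 3228 in total, and kept only where the protein sequence was available. Binding is expressed as a within-array Z-score. This score was averaged across arrays of the same protein sequence at different concentrations or buffers and across linkers, and negative values can be read as non-binding.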
# [2] = target: Fuc(a1-2)Gal(b1-3)GlcNAc
# How it was run: as §1
# [3] = target: Fuc(a1-2)Gal(b1-3)GlcNAc(b1-2)Man(a1-3)[Fuc(a1-2)Gal(b1-3)GlcNAc(b1-2)Man(a1-6)]Man(b1-4)GlcNAc(b1-4)GlcNAc
# How it was run: as §1
# [4] = target: Fuc(a1-2)Gal(b1-3)[Fuc(a1-4)]GlcNAc(b1-3)[Fuc(a1-3)[Gal(b1-4)]GlcNAc(b1-6)]Gal(b1-4)Glc
# How it was run: as §1
# [5] = target: Fuc(a1-2)[Gal(a1-3)]Gal(b1-3)GlcNAc
# How it was run: as §1
# [6] = target: Fuc(a1-2)[Gal(a1-3)]Gal(b1-4)GlcNAc(b1-2)Man(a1-3)[Fuc(a1-2)[Gal(a1-3)]Gal(b1-4)GlcNAc(b1-2)Man(a1-6)]Man(b1-4)GlcNAc(b1-4)GlcNAc
# How it was run: as §1
# [7] = target: Fuc(a1-2)[GalNAc(a1-3)]Gal(b1-4)GlcNAc(b1-2)Man
# How it was run: as §1
# [8] = target: Fuc(b1-3)GlcNAc
# How it was run: as §1
# [9] = target: Gal(b1-3)Gal
# How it was run: as §1
# [10] = target: Gal(b1-3)[Fuc(a1-4)]GlcNAc(b1-2)Man(a1-3)[Gal(b1-3)[Fuc(a1-4)]GlcNAc(b1-2)Man(a1-6)]Man(b1-4)GlcNAc(b1-4)[Fuc(a1-6)]GlcNAc
# How it was run: as §1
# [11] = target: Gal(b1-4)Gal
# How it was run: as §1
# [12] = target: Gal(b1-4)Glc6S
# How it was run: as §1
# [13] = target: Gal(b1-4)GlcNAc
# How it was run: as §1
# [14] = target: Gal(b1-4)GlcNAc(b1-2)Man(a1-6)[Man(a1-3)]Man(b1-4)GlcNAc(b1-4)GlcNAc
# How it was run: as §1
# [15] = target: Gal(b1-4)GlcNAc(b1-2)[Gal(b1-4)GlcNAc(b1-6)]Man(a1-6)[Gal(b1-4)GlcNAc(b1-2)Man(a1-3)]Man(b1-4)GlcNAc(b1-4)[Fuc(a1-6)]GlcNAc
# How it was run: as §1
# [16] = target: Gal(b1-4)GlcNAc(b1-3)Gal(b1-4)GlcNAc(b1-3)GalNAc
# How it was run: as §1
# [17] = target: Gal6P(b1-4)GlcNAc
# How it was run: as §1
# [18] = target: Gal6S(b1-4)Glc6S
# How it was run: as §1
# [19] = target: GalNAc(b1-3)Gal(a1-4)Gal(b1-4)GlcNAc
# How it was run: as §1
# [20] = target: GlcA(b1-6)Gal
# How it was run: as §1
# [21] = target: GlcNAc(a1-4)Gal(b1-4)GlcNAc(b1-3)Gal(b1-4)[Fuc(a1-3)]GlcNAc(b1-3)Gal(b1-4)[Fuc(a1-3)]GlcNAc
# How it was run: as §1
# [22] = target: GlcNAc(b1-2)[GlcNAc(b1-4)]Man(a1-3)[GlcNAc(b1-2)Man(a1-6)]Man(b1-4)GlcNAc(b1-4)GlcNAc
# How it was run: as §1
# [23] = target: GlcNAc(b1-2)[GlcNAc(b1-4)]Man(a1-3)[GlcNAc(b1-4)][GlcNAc(b1-2)[GlcNAc(b1-6)]Man(a1-6)]Man(b1-4)GlcNAc(b1-4)GlcNAc
# How it was run: as §1
# [24] = target: GlcNAc(b1-4)GlcNAc(b1-4)GlcNAc
# How it was run: as §1
# [25] = target: GlcNAc(b1-4)GlcNAc(b1-4)GlcNAc(b1-4)GlcNAc(b1-4)GlcNAc(b1-4)GlcNAc
# How it was run: as §1
# [26] = target: Man(a1-2)Man(a1-2)Man(a1-3)Man
# How it was run: as §1
# [27] = target: Man(a1-2)Man(a1-2)Man(a1-6)[Man(a1-3)]Man
# How it was run: as §1
# [28] = target: Man(a1-2)Man(a1-3)Man
# How it was run: as §1
# [29] = target: Man(a1-2)Man(a1-3)[Man(a1-2)Man(a1-6)]Man
# How it was run: as §1
# [30] = target: Man(a1-2)Man(a1-3)[Man(a1-2)Man(a1-6)]Man(a1-6)[Man(a1-2)Man(a1-2)Man(a1-3)]Man
# How it was run: as §1
binder,measurement,setting,value
Microvirin-2 (Microcystis aeruginosa) (protein) MPNFSHTCSSINYDPDSTILSAECQARDGEWLPTELRLSDHIGNIDGELQFGDQNFQETCQDCHLEFGDGEQSVWLVCTCQTMDGEWKSTQILLDSQIDNNDSQLEIGGSMPNFSHTCSSINYDPDSTILSAECQARDGEWLPTELRLSDHIGNIDGELQFGDQNFQETCQDCHLEFGDGEQSVWLVCTCQTMDGEWKSTQILLDSQIDNNDSQLEIG,glycan array binding signal (z-score),[1],-0.133
same,glycan array binding signal (z-score),[2],-0.139
same,glycan array binding signal (z-score),[3],0.021
same,glycan array binding signal (z-score),[4],-0.137
same,glycan array binding signal (z-score),[5],-0.138
same,glycan array binding signal (z-score),[6],-0.113
same,glycan array binding signal (z-score),[7],-0.138
same,glycan array binding signal (z-score),[8],-0.137
same,glycan array binding signal (z-score),[9],-0.144
same,glycan array binding signal (z-score),[10],0.648
same,glycan array binding signal (z-score),[11],-0.143
same,glycan array binding signal (z-score),[12],-0.134
same,glycan array binding signal (z-score),[13],-0.131
same,glycan array binding signal (z-score),[14],-0.141
same,glycan array binding signal (z-score),[15],-0.131
same,glycan array binding signal (z-score),[16],0.024
same,glycan array binding signal (z-score),[17],-0.134
same,glycan array binding signal (z-score),[18],-0.128
same,glycan array binding signal (z-score),[19],-0.131
same,glycan array binding signal (z-score),[20],-0.139
same,glycan array binding signal (z-score),[21],-0.031
same,glycan array binding signal (z-score),[22],-0.139
same,glycan array binding signal (z-score),[23],-0.141
same,glycan array binding signal (z-score),[24],-0.14
same,glycan array binding signal (z-score),[25],-0.135
same,glycan array binding signal (z-score),[26],5.28
same,glycan array binding signal (z-score),[27],9.44
same,glycan array binding signal (z-score),[28],4.43
same,glycan array binding signal (z-score),[29],7.03
same,glycan array binding signal (z-score),[30],6.69
